# In PubChem BioAssay:
# Values joined by “and” are separate entries in the source; they are usually repeats but may differ in a detail not shown here. Equal entries are not always repeated. Records with an inconclusive call do not appear. Active and inactive are the calls of the source. Unless noted, no rule for the calls is given here.
# Tests used:
# [1] = system: Neuropilin-2 / VEGF-C interaction (human); assay: small molecules blocking Neuropilin-2/VEGF-C interaction – biochemical, microplate binding format, z-score (AID 743281); details: microplate NRP2/VEGF-C binding assay; stronger effect = lower value
# [2] = viability loss in pontine glioma line – cell-based, SU-DIPG-XVII, MIPE5.0, CellTiter-Glo, qHTS, dose response (AID 1347060; cut-off not given, nearly all actives have AC50 up to about 26 µM); details: CellTiter-Glo ATP luminescence
# [3] = viability loss in pontine glioma line – cell-based, JHH-DIPG-1, MIPE4.0, CellTiter-Glo, qHTS, dose response (AID 1347062; cut-off not given, nearly all actives have AC50 up to about 27 µM); details: JHH-DIPG-1 viability, CellTiter-Glo ATP luminescence
# [4] = growth inhibition of DIPG cells – cell-based, MIPE4.0 library, CellTiter-Glo luminescence, qHTS (AID 1347066; cut-off not given, nearly all actives have AC50 up to about 30 µM;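 also: cells exposed to compound for 48 hours before readout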); details: SU-DIPG-VI viability, CellTiter-Glo ATP luminescence
# [5] = JHH-DIPG-1 glioma cell viability, MIPE5.0 library, CellTiter-Glo luminescence, qHTS (AID 1347067; cut-off not given, nearly all actives have AC50 up to about 26 µM;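 also: cells exposed to compound for 48 hours before readout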); details: JHH-DIPG-1 glioma viability, CellTiter-Glo ATP luminescence
# [6] = blockers of cellular phospholipid synthesis – cell-based, LOPAC library, screen 4, primary screen (AID 1347384); details: animal cells, phospholipid biosynthesis inhibition screen; at 10 µM
# [7] = growth inhibition, single agent or in combination, cell-based, chromothripsis tumors, cisplatin or BGB combos (AID 1671449; in the data active = inhibition above about 80%;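 also: cells exposed for 96 hours; 0% = vehicle DMSO and 100% = killing by high DMSO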); details: LFS_MB_P medulloblastoma cells
# [8] = growth inhibition, single agent and combos, cell-based, chromothripsis tumors, cisplatin or BGB combos (AID 1671450; in the data active = inhibition above about 80%;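 also: cells exposed to compound for four days; 0% = vehicle DMSO and 100% = cell killing by high DMSO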); details: HDN33 neuroblastoma cells, stronger effect = higher value
# [9] = growth inhibition, single agents and combos, ICB984, cell-based, cisplatin or BGB combos, synergistic combos for chromothripsis tumors (AID 1671451); details: ICB984 medulloblastoma cells, drug combinations, stronger effect = higher value;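 also: cells exposed for 96 hours before readout; 0% = vehicle DMSO and 100% = killing by high DMSO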
# [10] = growth inhibition, single agents and combos, HTB85, cell-based, BGB or cisplatin IC20 combos, synergistic combos for chromothripsis tumors (AID 1671453; in the data active = inhibition above about 80%;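 also: cells exposed for 96 hours before readout; 0% = vehicle DMSO and 100% = high DMSO killing control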); details: HTB85 osteosarcoma cells, drug combinations, stronger effect = higher value
# [11] = viability loss in pontine glioma line – cell-based, SU-DIPG-IV, MIPE4.0, CellTiter-Glo, qHTS, dose response (AID 1347063; cut-off not given, nearly all actives have AC50 up to about 30 µM;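 also: compound exposure lasted 48 hours before the viability readout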); details: CellTiter-Glo ATP luminescence
# [12] = viability loss in pontine glioma line – cell-based, SU-DIPG-XXV, MIPE5.0, CellTiter-Glo, qHTS, dose response (AID 1347065; cut-off not given, nearly all actives have AC50 up to about 26 µM;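 also: cells exposed to compound for 48 hours before ATP readout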); details: CellTiter-Glo ATP luminescence
# [13] = growth inhibition of DIPG cells – cell-based, MIPE5.0 library, qHTS (AID 1347068; cut-off not given, nearly all actives have IC50 up to about 30 µM); details: SU-DIPG-XXV viability
# [14] = system: Hepatitis C virus NS3 helicase; assay: blockers of NS3h binding to ssDNA – biochemical, fluorescence polarization, LOPAC1280 library, primary screen (AID 687035; in the data active = inhibition above about 37%); details: Purified HCV NS3 helicase, Cy5-dT15 ssDNA binding fluorescence polarization; stronger effect = higher value; concentration not given here
# [15] = compounds altering Cy5-DNA-NS3h complex signal – biochemical, LOPAC1280, artefact control for HCV NS3 helicase inhibitor project (AID 687037); details: Cy5-DNA-NS3h complex fluorescence interference counterscreen
# [16] = viability loss in pontine glioma line – cell-based, SU-DIPG-XIII, MIPE4.0, CellTiter-Glo, qHTS, dose response (AID 1347061; cut-off not given, nearly all actives have AC50 up to about 37 µM;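 also: cells exposed to compound for 48 hours before readout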); details: CellTiter-Glo ATP luminescence
# [17] = biological target: ATP-dependent translocase ABCB1 (Homo sapiens) (UniProt P08183); assay: P-glycoprotein substrate transport blockade – cell-based (AID 377; in the data active = fluorescence slope change above about 50%); details: MDR1-expressing cells, fluorescent substrate accumulation slope; stronger effect = higher value; concentration not given here
# [18] = GFP-Q80 aggregate reduction, neuronal-like cells, cell-based, NGF-treated PC12, GFPQ80 (AID 1614); details: PC12 NGF-treated GFP-polyQ80 inclusion reduction;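 also: lower means fewer inclusions and 0 means no inclusions at all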
# [19] = viability loss in pontine glioma line – cell-based, SU-DIPG-XIII, MIPE5.0, CellTiter-Glo, qHTS, dose response (AID 1347064; cut-off not given, nearly all actives have AC50 up to about 23 µM); details: CellTiter-Glo ATP luminescence
# ATP-dependent translocase ABCB1 (Homo sapiens), sequence (P08183 whole entry, looked up): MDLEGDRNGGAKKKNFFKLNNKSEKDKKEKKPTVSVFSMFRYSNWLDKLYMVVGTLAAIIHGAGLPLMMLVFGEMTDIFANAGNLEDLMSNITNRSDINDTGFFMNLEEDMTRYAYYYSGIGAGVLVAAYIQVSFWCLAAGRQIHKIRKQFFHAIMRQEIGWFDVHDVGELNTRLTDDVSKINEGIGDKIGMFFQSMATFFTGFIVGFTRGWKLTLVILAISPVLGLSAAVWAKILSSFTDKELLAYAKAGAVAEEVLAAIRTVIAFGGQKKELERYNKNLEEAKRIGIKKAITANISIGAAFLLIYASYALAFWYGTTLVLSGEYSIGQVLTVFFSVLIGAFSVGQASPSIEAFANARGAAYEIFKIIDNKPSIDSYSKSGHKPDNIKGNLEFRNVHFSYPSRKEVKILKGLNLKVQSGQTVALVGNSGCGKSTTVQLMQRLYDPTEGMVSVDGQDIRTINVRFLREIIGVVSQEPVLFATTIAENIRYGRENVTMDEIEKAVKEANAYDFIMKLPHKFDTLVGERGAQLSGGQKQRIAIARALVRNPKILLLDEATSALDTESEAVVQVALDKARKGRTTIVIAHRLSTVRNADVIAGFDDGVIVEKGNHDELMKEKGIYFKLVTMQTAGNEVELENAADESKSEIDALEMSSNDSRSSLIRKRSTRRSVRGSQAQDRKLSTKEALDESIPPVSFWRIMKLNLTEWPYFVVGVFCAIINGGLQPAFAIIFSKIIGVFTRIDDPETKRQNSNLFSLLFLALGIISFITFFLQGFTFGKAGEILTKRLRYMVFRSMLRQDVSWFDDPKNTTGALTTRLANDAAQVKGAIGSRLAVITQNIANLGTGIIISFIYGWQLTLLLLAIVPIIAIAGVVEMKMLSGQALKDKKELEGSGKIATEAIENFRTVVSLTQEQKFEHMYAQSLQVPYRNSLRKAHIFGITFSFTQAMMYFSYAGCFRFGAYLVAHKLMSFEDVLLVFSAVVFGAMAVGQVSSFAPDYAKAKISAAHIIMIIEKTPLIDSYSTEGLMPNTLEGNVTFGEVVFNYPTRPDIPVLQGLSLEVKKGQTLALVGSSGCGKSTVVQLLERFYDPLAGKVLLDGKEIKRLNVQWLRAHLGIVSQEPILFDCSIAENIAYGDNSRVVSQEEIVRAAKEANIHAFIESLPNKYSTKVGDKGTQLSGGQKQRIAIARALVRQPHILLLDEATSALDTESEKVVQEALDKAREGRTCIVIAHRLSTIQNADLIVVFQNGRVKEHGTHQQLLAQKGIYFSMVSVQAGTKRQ
smiles,measurement,setting,value
CCCCCCNC(=O)n1cc(F)c(=O)[nH]c1=O,z-score,[1],0.686 (inactive)
same,outcome,[2],inactive
same,outcome,[3],inactive
same,outcome,[4],inactive
same,outcome,[5],inactive
same,outcome,[6],inactive
same,inhibition,"[7]; at 0.5 µM, stronger effect = higher value",-27.2% (inactive) and -12.2% (inactive)
same,inhibition,"[7]; measured here: combination with BGB IC20, at 0.005 µM",-12% and -29.3%
same,inhibition,"[7]; measured here: combination with BGB IC40, at 0.005 µM",-26.4% and -7.28%
same,inhibition,"[7]; measured here: combination with BGB IC40, at 0.05 µM",-34.3% and -13.5%
same,inhibition,"[7]; measured here: combination with cisplatin, at 0.5 µM, stronger effect = higher value",-48.8% and -55.1%
same,inhibition,"[7]; measured here: combination with cisplatin, at 5 µM, stronger effect = higher value",-34.6% and -25%
same,inhibition,"[8]; BGB combo, at 5 µM",41.9% and 91.3%
same,inhibition,[8]; at 0.5 µM,-22% (inactive) and -3.86% (inactive)
same,inhibition,"[8]; cisplatin combo, at 5 µM",46.1% and 36.7%
same,inhibition,"[8]; measured here: with BGB IC20 combination, at 0.5 µM",-20.7% and 5.65%
same,inhibition,"[8]; measured here: with cisplatin IC20 combination, at 0.5 µM",-11.9% and -1.01%
same,inhibition,"[8]; single agent, at 5 µM",90.7% and 52%
same,inhibition,"[9]; BGB IC20 combo, at 0.005 µM",-17.4% and -9.29%
same,inhibition,"[9]; BGB IC40 combo, at 0.005 µM",-22.5% and -2.82%
same,inhibition,"[9]; BGB IC40 combo, at 0.05 µM",-29.3% and 7.79%
same,inhibition,[9]; at 0.5 µM,-42.7% (inactive) and -3.92% (inactive)
same,inhibition,"[9]; cisplatin combo, at 0.05 µM",-33.9% and 7.79%
same,inhibition,"[9]; cisplatin combo, at 0.5 µM",-50% and -4.83%
same,inhibition,"[9]; cisplatin combo, at 5 µM",-43.5% and -25.3%
same,inhibition,"[9]; measured here: 5 uM single agent, at 5 µM",-14.5% and -8.95%
same,inhibition,[10]; at 0.5 µM,-3.88% (inactive) and -24.5% (inactive)
same,inhibition,"[10]; measured here: with BGB IC20, at 0.5 µM",-6.6% and -67.2%
same,inhibition,"[10]; measured here: with BGB IC20, at 5 µM",21% and 3.85%
same,inhibition,"[10]; measured here: with cisplatin IC20, at 0.5 µM",-9.7% and -6.78%
same,inhibition,"[10]; measured here: with cisplatin IC20, at 5 µM",9.85% and 21%
same,inhibition,"[10]; single agent, at 5 µM",31.6% and 31.5%
CN(CCOc1ccc(CC2SC(=O)NC2=O)cc1)c1ccccn1 (stereo unspecified),z-score,[1],0.0365 (inactive) and -0.614 (inactive)
same,outcome,[2],inactive
same,outcome,[3],inactive
same,outcome,[11],inactive
same,outcome,[12],inactive
same,outcome,[4],inactive
same,outcome,[5],inactive
same,outcome,[13],inactive
COc1cc2nc(N(C)CCCNC(=O)C3CCCO3)nc(N)c2cc1OC (stereo unspecified),inhibition,[14],-3% (inactive)
same,fluorescence ratio (interference),[15],1 (inactive)
same,z-score,[1],-0.33 (inactive)
same,outcome,[16],inactive
same,outcome,[3],inactive
same,outcome,[4],inactive
same,outcome,[6],inactive
NCc1ccc(S(N)(=O)=O)cc1,fluorescence slope change,[17],164% (active)
same,inclusion score,[18],2
N[C@@H](C(=O)N[C@@H]1C(=O)N2C(C(=O)O)=C(Cl)CS[C@H]12)c1ccccc1,z-score,[1],-0.232 (inactive)
same,outcome,[16],inactive
same,outcome,[3],inactive
same,outcome,[11],inactive
COc1ccccc1OCC(O)COC(N)=O (stereo unspecified),fluorescence slope change,[17],15.6% (inactive)
same,inclusion score,[18],2
same,outcome,[16],inactive
same,outcome,[3],inactive
same,outcome,[4],inactive
CN(C)CCOC(c1ccc(Cl)cc1)c1ccccn1 (stereo unspecified),inclusion score,[18],2
COc1ccc(OC)c(C(O)CNC(=O)CN)c1 (stereo unspecified),fluorescence slope change,[17],79.4% (active)
same,inclusion score,[18],2
Cc1cn([C@H]2C[C@H](N=[N+]=[N-])[C@@H](CO)O2)c(=O)[nH]c1=O,inclusion score,[18],2
same,outcome,[11],inactive
same,outcome,[4],inactive
C/C=C/C(=O)N(CC)c1ccccc1C,z-score,[1],-0.426 (inactive)
same,outcome,[2],inactive
same,outcome,[3],inactive
same,outcome,[19],inactive
same,outcome,[4],inactive
same,outcome,[5],inactive
same,outcome,[13],inactive
